Screening data (PubChem)
TDP1 cell CPT – qHTS for Inhibitors of human tyrosyl-DNA phosphodiesterase 1 (TDP1): qHTS in cells in presence of CPT. actives 12% (n = 420,000). chicken DT40 Tdp1-/-;hTDP1 cells + 20 nM CPT, ATP luminescence, 48 h. Potency, µM (highest dose often 46.2 µM), for inactives: at the highest dose activity change, negative = growth inhibition, usual class: inhibitors. AID 686979, 2013; note: potency is the fitted concentration of half-maximal effect; nearly all actives have a fitted effect of over 55% in size
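Cell growth measured by CellTiter-Glo luminescence after a minimum 48 h, 37 C compound exposure with 20 nM CPT in Tdp1-knockout DT40 cells stably expressing hTDP1, seeded 400/well; qHTS titration format.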
LDHA inh – qHTS assay for inhibitors of human lactate dehydrogenase; actives 0.15% (n = 480,000); activity change, % (values are at about 110 or 230 µM); purified LDHA, NADH/diaphorase-resazurin fluorescence; active compounds read low; AID 1347041, 2019; in the data active = activity change below about -30%; inconclusive = mostly about -25% to -30%;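 note: plate controls were DMSO wells for no effect and wells without enzyme for full effect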
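Resorufin fluorescence (ex540/em590), read at 0 and 20 min after diaphorase/resazurin addition, reports the NADH left after a 5 min room-temperature reaction of 2 nM human LDH5 with 0.06 mM NADH and 0.2 mM pyruvate.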
RORgamma inh – qHTS for inhibitors of ROR gamma transcriptional activity; Drosophila S2 Gal4-RORgamma UAS-luciferase reporter, 20 h; Potency, µM (highest dose often 53.6 µM), for the others: at the highest dose activity change, negative = inhibition, usual class: inhibitors; actives 5.4% (n = 310,000); note: potency is the fitted concentration of half-maximal effect; nearly all actives have a fitted effect of over 60% in size
Target sequence (P51450 whole entry, looked up, the tested form may be a part): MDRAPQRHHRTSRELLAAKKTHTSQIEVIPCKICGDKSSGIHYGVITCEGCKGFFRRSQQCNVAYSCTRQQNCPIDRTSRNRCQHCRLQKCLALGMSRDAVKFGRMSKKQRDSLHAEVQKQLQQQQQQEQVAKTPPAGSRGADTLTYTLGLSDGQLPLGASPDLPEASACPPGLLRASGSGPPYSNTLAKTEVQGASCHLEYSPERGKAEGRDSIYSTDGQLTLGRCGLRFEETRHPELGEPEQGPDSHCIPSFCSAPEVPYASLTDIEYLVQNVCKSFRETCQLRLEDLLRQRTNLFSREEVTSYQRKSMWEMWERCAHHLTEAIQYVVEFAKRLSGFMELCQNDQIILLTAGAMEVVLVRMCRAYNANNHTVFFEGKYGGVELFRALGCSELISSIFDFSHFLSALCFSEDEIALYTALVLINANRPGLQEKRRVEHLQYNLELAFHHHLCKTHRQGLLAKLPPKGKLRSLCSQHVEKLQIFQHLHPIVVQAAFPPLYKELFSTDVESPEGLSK
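ROR gamma transcriptional activity was tracked as Gal4-UAS luciferase output in stably transfected Drosophila Schneider cells, with compound added 1 hr before 700 uM copper sulfate induction and a 20 hr ambient-temperature incubation.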
VP16 counter – VP16 counterscreen qHTS for inhibitors of ROR gamma transcriptional activity; Potency, µM (highest dose often 53.6 µM), for inactives: at the top dose activity, negative = inhibition, actives largely listed as inhibitors; Drosophila S2 Gal4-VP16 UAS-luciferase, luminescence, 20 h; actives 3.5% (n = 310,000);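 note: Gal4-VP16 expression switched on by copper sulfate through the metallothionein promoter; potency is the fitted concentration of half-maximal effect; nearly all actives have a fitted effect of over 50% in size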
TDP1 cell noCPT – qHTS for Inhibitors of human tyrosyl-DNA phosphodiesterase 1 (TDP1): qHTS in cells in absence of CPT; DT40 Tdp1-/- hTDP1 cells, no CPT, ATP luminescence, 48 h; AID 686978, 2013; Potency, µM (top dose mostly 46.2 µM), inactives show at the top dose activity change, negative = growth inhibition, hits mostly inhibitors; actives 15% (n = 420,000); note: potency is the fitted concentration of half-maximal effect; nearly all actives have a fitted effect of over 55% in size
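Cells were dispensed at 400 per well, compounds added by pin tool, plates incubated ≥48 hr at 37 °C, then CellTiter-Glo added for 30 min at room temperature before luminescence reading. Line: DT40 Tdp1-/- complemented with hTDP1; camptothecin omitted.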
IL1B secr inh – qHTS for Inhibitors of Inflammasome Signaling: IL-1-beta AlphaLISA Primary Screen; actives 4.7% (n = 360,000); AID 743279, 2014; THP-1 LPS/ATP IL-1B secretion, AlphaLISA, 16 h; active compounds read low; activity change, % at 57.5 µM; in the data active = activity change below about -50%; inconclusive = mostly about -30% to -49%
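Secreted IL-1B measured by AlphaLISA bead assay after 16 h compound exposure of THP-1 cells; compounds (final up to 57.5 uM) added 1 h before LPS (250 ng/mL) and ATP (1.25 mM) stimulation; lower signal means less secretion.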
The depositor's hits bear a star; ? = inconclusive; nt = not tested or not shown; ! = not active in a repeat; [ ] = remark or other dose. In the library only some 18% were active in any assay of this set; here they are far more common. Unless noted, calls come from the whole dose curve; as a rule, active = well fitted curve in the direction sought with a large enough effect; inconclusive = small, poorly fitted or top-dose-only effect, or another doubt; inactive = no such curve, though single readings can be large; an effect the other way counts as inactive or inconclusive. Unless noted, % is set by controls: 0 for no effect and ±100 for the full control effect.

SMILES	TDP1 cell CPT	LDHA inh	RORgamma inh	VP16 counter	TDP1 cell noCPT	IL1B secr inh
Cc1ccc(Cl)cc1NC1=NC(=S)N(C(C)C)C12CCCCC2	?	1	2.8µM*	3.5µM*	18µM*	-23
O=C1NC[C@H](Cc2ccccc2)N(C[C@@H]2CCCN2C[C@H](Cc2ccc(O)cc2)N2C[C@H](Cc3ccccc3)N(CCc3ccccc3)C(=O)C2=O)C1=O	?	-7	nt	nt	-30%	-80*
Cc1ccc(Cl)cc1-n1ncc2c(NCCCc3ccccc3)ncnc21	7.3µM*	-5	nt	nt	?	nt
COc1cccc(CNC(=O)c2ccc3c(c2)sc2nc(-c4ccccc4)cn23)c1OC	9.2µM*	3	nt	nt	5.8µM*	nt
COc1cc(C(=O)OCCO)ccc1OCc1ccc(Cl)cc1	nt	-8	nt	nt	nt	nt
Cc1cc(C)nc(-n2nc(C)cc2NC(=O)c2cccc(S(=O)(=O)N3CCOCC3)c2)n1	?	-9	?	4%	21µM*	-8
CCOC(=O)c1cc(S(=O)(=O)N2CCN(c3cc(Cl)ccc3C)CC2)[nH]n1	12µM*	10	nt	nt	?	nt
Cc1cc(C(=O)CN2CCN(CC(=O)Nc3cccc(F)c3)CC2)c(C)n1CCc1cccs1	nt	-6	nt	nt	nt	nt
COc1ccc(Nc2nnc(-c3ccc(C)c(S(=O)(=O)N4CCN(C)CC4)c3)c3ccccc23)cc1	?	-6	nt	nt	?	nt
CC1CCC(NC(=O)CC(C)(C)Cc2nc3ccccc3c(=O)[nH]2)CC1 (stereo not given)	16µM*	-8	?	-4%	23µM*	-56*
Cc1nc2ccc(NC(=O)c3cc4c(s3)CCC4)cc2s1	nt	9	nt	nt	nt	nt
O=C(c1cc(Sc2ccc(Cl)cc2)nc2ccccc12)N1CCN(c2ccccn2)CC1	?	-15	-2%	-19%	?	-7
O=c1cc(-c2ccccc2)cc(-c2ccccc2)n1O	21µM*	-2	nt	nt	16µM*	120
O=C(O)CCCOc1ccc2c(c1)CCC(=O)N2	nt	15	nt	nt	nt	nt
O=C(c1ccco1)N1CCN(c2ccc(Cl)c(Cl)c2)CC1	21µM*	0	nt	nt	15µM*	?
CCOc1ccc(NC(=O)COc2ccc(CC)cc2)c2cccnc12	nt	17	nt	nt	nt	nt
Nc1ncnc2c1nc(Br)n2C1OC(CO)C(O)C1O (stereo not given)	?	nt	-2%	-10%	2.3µM*	nt
Cc1ccc(OCCOC(=O)C2COc3ccccc3O2)cc1 (stereo not given)	nt	13	nt	nt	nt	nt
O=S1(=O)NC2c3ccccc3CC2O1 (stereo not given)	12µM*	5	14%	0%	?	7
Cc1ccccc1CNc1ccc(C(CC(N)=O)NC(=O)c2ccccc2)cc1[N+](=O)[O-] (stereo not given)	16µM*	0	?	-24%	23µM*	-78*
O=C(CN1CCN(c2cccc(Cl)c2)CC1)Nc1ccc([N+](=O)[O-])cc1C(=O)Nc1ccccc1F	?	-1	34%	-9%	23µM*	16
Cc1ccc(C)c(N2CCN(CCCNC(=O)Cn3ncc4c([nH]c5ccccc54)c3=O)CC2)c1	15µM*	-9	nt	nt	21µM*	nt
COc1cc2c(cc1OC)C(COc1cc(C)cc(C)c1)N(C(C)=O)CC2 (stereo not given)	?	1	1%	-11%	?	-6
N#CC(c1ccccc1)C(CC(=O)c1ccccc1)c1ccccc1 (stereo not given)	?	-4	nt	nt	?	-6
CCCCCCc1cc2cc(C(N)=O)c(=N)oc2cc1O	nt	nt	2%	2%	nt	nt
SMILES	TDP1 cell CPT	LDHA inh	RORgamma inh	VP16 counter	TDP1 cell noCPT	IL1B secr inh
O=C(NN1C(=O)/C(=C/C=C/c2ccco2)SC1=S)c1ccncc1	-20%	15	5%	-2%	-4%	-10
COc1ccccc1CNC(=O)CN(C)Cc1ccc(SC)cc1	16µM*	1	1%	3%	23µM*	-17
COc1ccc(Cc2c(-c3ccc(OC)c(OC)c3)nc3c(C)cc(Br)cn23)c(C)c1	1.2µM*	-7	nt	nt	1.5µM*	-15
CC(=O)c1cccc(Nc2nc(-c3ccccc3)nc3ccccc23)c1	?	-9	40%	3%	?	-22
CCOC(=O)C1=C(C)Nc2ccccc2N=C1NC(=O)c1oc2ccccc2c1COC	21µM*	-7	nt	nt	16µM*	0
CC1=NN(C(=O)Cc2ccc([N+](=O)[O-])cc2)C(O)(C(F)(F)C(F)(F)F)C1 (stereo not given)	?	-3	3.5µM*	5µM*	?	71
COC(=O)c1cccc(Nc2ncnc3sccc23)c1	21µM*	-2	29%	-6%	?	23
O=C(NCCCc1ccccc1)c1cccc(S(=O)(=O)N2CCOCC2)c1	0%	-19	nt	nt	-20%	17
Cc1ccc(Cl)cc1NC(=S)N(Cc1cccs1)C1CCCC1	-12%	-1	18µM*	?	-1%	-15
COc1ccc(CC(N)c2csc(NC(=O)c3ccccc3OC)n2)cc1 (stereo not given)	?	-8	nt	nt	-25%	-7
O=C(CC1CCCCC1)Nc1ccccc1-c1ccccc1	?	-4	1%	-5%	21µM*	-4
O=C(NCCCN1CCCC1=O)c1ccc(S(=O)(=O)Nc2cccc(C(F)(F)F)c2)cc1	?	-3	nt	nt	21µM*	28
O=C(O)c1ccc(N2CCN(c3ccc(Cl)cc3)CC2)c([N+](=O)[O-])c1	11%	-14	30%	0%	-4%	-4
COc1ccccc1CNC(=O)COc1ccc2c(C)cc(=O)oc2c1	nt	-1	nt	nt	nt	nt
O=C(Cc1ccc(N2CCCC2=O)cc1)N1CCSCC1	nt	7	nt	nt	nt	nt
COc1ccccc1-c1ncn(Cc2cccc(-c3ccccc3)c2)c1-c1ccco1	26µM*	-4	nt	nt	16µM*	?
COc1cccc(CN(C)C(=O)[C@@H](NC(=O)c2ccc(C)cc2)C(C)C)c1	21µM*	-2	-12%	6%	21µM*	-20
Cc1ccc(NC(=S)NC2CCCCC2)cc1S(=O)(=O)N(C)C	?	-3	13µM*	?	?	0
